Cruzain Triton: blocks cruzain activity in presence of Triton detergent; 0.43% of 200,000 active; purified cruzain, Z-FR-AMC fluorescence, 0.01% Triton; Potency, µM, for the others: max response, negative = inhibition, usual class: inhibitors;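 note: plate controls were neutral wells for no effect and buffer without enzyme for full effect; nearly all actives have a fitted effect of over 40% in size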
Target sequence (P25779 123-467 limits assumed): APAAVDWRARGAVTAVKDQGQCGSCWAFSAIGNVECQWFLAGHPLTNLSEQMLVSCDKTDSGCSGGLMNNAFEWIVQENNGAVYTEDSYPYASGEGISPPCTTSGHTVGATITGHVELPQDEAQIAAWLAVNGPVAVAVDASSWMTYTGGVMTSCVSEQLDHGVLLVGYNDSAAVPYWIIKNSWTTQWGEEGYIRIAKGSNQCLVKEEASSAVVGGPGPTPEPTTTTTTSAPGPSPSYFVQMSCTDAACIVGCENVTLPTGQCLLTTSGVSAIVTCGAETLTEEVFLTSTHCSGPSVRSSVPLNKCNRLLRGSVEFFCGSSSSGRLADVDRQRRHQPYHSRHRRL
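Compounds were screened in titration against cruzain (1.5 nM) with 0.01% Triton X-100 to counter colloidal aggregation. Activity was the AMC fluorescence increase over 60 s after adding 2 uM Z-FR-AMC at pH 5.5.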
Cruzain noTriton: inhibitors of Trypanosoma cruzi cruzain without detergent. P25779. purified cruzain, Z-FR-AMC fluorescence, no detergent. Potency, µM, for the others: max response, negative = inhibition, most hits filed as inhibitors. 2.3% of 200,000 active. AID 1476;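 note: plate controls were enzyme without inhibitor for no effect and buffer without enzyme for full effect; nearly all actives have a fitted effect of over 40% in size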
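Purified cruzain at 1.5 nM, pre-incubated 15 min with compound at room temperature in 100 mM sodium acetate pH 5.5, 5 mM DTT, 0.00005% Triton X-100. Reaction started with 2 uM Z-FR-AMC; AMC fluorescence increase over 60 s gives rate.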
* hit, by the source's call; ? = inconclusive. Shown are actives, neighbours in structure and some others; about 2.4% of the full set was active somewhere. Calls come from the whole dose curve; as a rule, active = well fitted curve in the direction sought with a large enough effect; inconclusive = small, poorly fitted or top-dose-only effect, or another doubt; inactive = no such curve, though single readings can be large; an effect the other way counts as inactive or inconclusive. Potency is the fitted concentration of half-maximal effect.

SMILES	Cruzain Triton	Cruzain noTriton
COc1ccc2c(c1)O[C@@H](c1cccc(C(F)(F)F)c1)[C@H](OC(=O)NS(=O)(=O)c1ccc(C)cc1)C2=O	-7%	13%
Cc1ccccc1-c1cc(-c2ccccc2O)n[nH]1	-10%	-14%
O=C(CSc1nc2c(sc3ccccc32)c(=O)n1CCc1ccccc1)NCc1ccco1	0%	5µM*
CCOC(=O)c1cc(-c2ccccc2)n(-c2cccc(C(=O)NC(C)(C)C)c2)c1C	0%	-1%
O=C(O)c1cc2c(ccc3ccccc32)oc1=O	?	10µM*
O=C(/C=C\NCC(=O)c1ccccc1)c1ccc2ccccc2c1	-26%	32µM*
CCOC(=O)CNC(=O)CC(c1cc(OC)c(OC)c(OC)c1)N1Cc2ccccc2C1=O (configuration not stated)	0%	8%
CCOC(=O)c1ccc(N2C(=O)c3n[nH]c(-c4cccs4)c3C2c2ccc(C)cc2)cc1 (configuration not stated)	-2%	-8%
COc1ccc(C(=O)Nn2c(SCc3ccc([N+](=O)[O-])cc3)nc3ccccc3c2=O)cc1	6%	32µM*
O=C1O/C(=C/c2ccccc2)N=C1c1ccccc1	13µM*	16µM*
Cc1ccc(OCc2ccc(C(=O)Nc3nccs3)o2)cc1C	-1%	1%
COC(=O)c1ccc(-n2c(/C=C\c3cccc(Br)c3)nc3ccccc3c2=O)cc1	-2%	-3%
Cc1ccc(-c2n[nH]c3c2C(c2ccc(C(C)(C)C)cc2)NC3=O)cc1 (configuration not stated)	7%	-1%
Oc1c(C=C2N=c3ccccc3=N2)sc(=S)n1-c1ccc(F)cc1	-6%	20µM*
COCCNc1nc(C)nc2c1nc(-c1ccccc1)n2CCN(C)C	0%	4%
COc1ccccc1/C=N/NC(=O)C1=NNC(c2ccccc2)(c2ccccc2)C1	-10%	16µM*
Cc1ccc(Cl)cc1Nc1sc(C(=O)c2ccccc2)c(N)c1S(=O)(=O)c1ccccc1	-2%	?
CN1CCN(c2ncc3nc(-c4cccc(C#N)c4)c(=O)n(C)c3n2)CC1	18µM*	?
Cc1ccc(NC(=O)Cn2c(-c3nonc3N)nc3ccccc32)cc1C	7.1µM*	4µM*
COc1cc(-c2nnc(-c3cccs3)o2)cc(OC)c1OC	-1%	-1%
COc1ccc(CNC(=O)c2cnc3sc(N4CCCCCC4)nn3c2=O)cc1	-2%	4%
CCCCOC(=O)/C(C#N)=C\c1ccc(-c2ccc(Cl)cc2)o1	2%	0%
O=C(Cc1ccccc1)NC1CC(=O)N(c2ccc3c(c2)OCCO3)C1 (configuration not stated)	0%	-5%
COc1ccc2oc(=O)c(-c3nnc(-c4ccc(C)cc4)o3)cc2c1	11%	-7%
CCC1CN(C(=O)C2CCN(S(=O)(=O)c3c(C)noc3/C=C/c3ccccc3F)CC2)c2cc(C)ccc2O1 (configuration not stated)	-4%	?
SMILES	Cruzain Triton	Cruzain noTriton
CC(=O)Nc1nnc(SCC(=O)c2ccc3c(c2)Cc2ccccc2-3)s1	0%	12%
Cc1cc(=O)n(CC(=O)Nc2ccc([N+](=O)[O-])cc2)c(-n2nc(C)cc2C)n1	-4%	-9%
CCCCNC(=O)C1=C(N)C(C(=O)Nc2ccc(C)c(S(=O)(=O)N3CCCCC3)c2)SC1=Nc1ccc(C)cc1C (configuration not stated)	7%	7.9µM*
Cc1ccc(C(=O)CNc2cccc(Cl)c2)cc1	-1%	-23%
CCOc1ccccc1CNC(=O)c1oc2c(c1C)-c1nn(Cc3cccc(Cl)c3)cc1CC2	-3%	16%
Cc1ccc(NC(=O)Cn2c(=O)n(Cc3nc(-c4ccccc4)no3)c(=O)c3cc4c(cc32)OCO4)cc1C	-2%	10µM*
COc1ccc(C(=O)Nn2c(SCC(=O)c3ccccc3)nc3ccccc3c2=O)cc1	-4%	?
COc1ccc(S(=O)(=O)c2c(Nc3ccc(C)cc3C)sc(C(=O)c3ccc(F)cc3)c2N)cc1	-1%	5µM*
COc1ccc(OCC(=O)OCc2cc(=O)n3nc(C4CC4)sc3n2)cc1	-3%	-2%
COc1ccccc1Nc1nc(-c2sc(NC(=O)C(C)(C)C)nc2C)cs1	-2%	-4%
O=C(CCCCCn1c(=O)[nH]c2ccccc2c1=O)N1CCN(c2ccc(Cl)cc2)CC1	-3%	18%
COc1ccc2[nH]cc(CCNC(=O)Nc3cccc(F)c3)c2c1	-11%	2%
Cn1c(=O)c2sccc2n2c(CCCC(=O)NC3CCCCC3)nnc12	0%	-2%
CCOc1ccc(S(=O)(=O)Nc2cccc(-c3ccc(N4CCCC4)nn3)c2)cc1	-10%	?
COC(=O)C(CCSC)NC(=O)c1cc2c(n(-c3ccc(C)cc3)c1=O)CC(C)(C)CC2=O (configuration not stated)	-7%	22%
CCOCCCn1c(SCC(=O)NCc2ccco2)nc2c(sc3ccccc32)c1=O	-3%	-4%
CC1=C(C)CS(=O)N(S(=O)(=O)c2ccccc2)C1 (configuration not stated)	-26%	-24%

Source: PubChem BioAssay (National Center for Advancing Translational Sciences (NCATS))
